In ChEMBL document CHEMBL2218924, “A broad activity screen in support of a chemogenomic map for kinase signalling research and drug discovery” (Biochem J, 2013):

Assays:
[1] = molecular target: Platelet-derived growth factor receptor alpha (Homo sapiens) (UniProt P16234); details: at 1 µM
[2] = molecular target: Platelet-derived growth factor receptor alpha (Homo sapiens) (UniProt P16234); details: at 10 µM
[3] = molecular target: Platelet-derived growth factor receptor beta (Homo sapiens) (UniProt P09619); details: at 1 µM
Chain of Platelet-derived growth factor receptor beta (Homo sapiens) (P09619 whole entry): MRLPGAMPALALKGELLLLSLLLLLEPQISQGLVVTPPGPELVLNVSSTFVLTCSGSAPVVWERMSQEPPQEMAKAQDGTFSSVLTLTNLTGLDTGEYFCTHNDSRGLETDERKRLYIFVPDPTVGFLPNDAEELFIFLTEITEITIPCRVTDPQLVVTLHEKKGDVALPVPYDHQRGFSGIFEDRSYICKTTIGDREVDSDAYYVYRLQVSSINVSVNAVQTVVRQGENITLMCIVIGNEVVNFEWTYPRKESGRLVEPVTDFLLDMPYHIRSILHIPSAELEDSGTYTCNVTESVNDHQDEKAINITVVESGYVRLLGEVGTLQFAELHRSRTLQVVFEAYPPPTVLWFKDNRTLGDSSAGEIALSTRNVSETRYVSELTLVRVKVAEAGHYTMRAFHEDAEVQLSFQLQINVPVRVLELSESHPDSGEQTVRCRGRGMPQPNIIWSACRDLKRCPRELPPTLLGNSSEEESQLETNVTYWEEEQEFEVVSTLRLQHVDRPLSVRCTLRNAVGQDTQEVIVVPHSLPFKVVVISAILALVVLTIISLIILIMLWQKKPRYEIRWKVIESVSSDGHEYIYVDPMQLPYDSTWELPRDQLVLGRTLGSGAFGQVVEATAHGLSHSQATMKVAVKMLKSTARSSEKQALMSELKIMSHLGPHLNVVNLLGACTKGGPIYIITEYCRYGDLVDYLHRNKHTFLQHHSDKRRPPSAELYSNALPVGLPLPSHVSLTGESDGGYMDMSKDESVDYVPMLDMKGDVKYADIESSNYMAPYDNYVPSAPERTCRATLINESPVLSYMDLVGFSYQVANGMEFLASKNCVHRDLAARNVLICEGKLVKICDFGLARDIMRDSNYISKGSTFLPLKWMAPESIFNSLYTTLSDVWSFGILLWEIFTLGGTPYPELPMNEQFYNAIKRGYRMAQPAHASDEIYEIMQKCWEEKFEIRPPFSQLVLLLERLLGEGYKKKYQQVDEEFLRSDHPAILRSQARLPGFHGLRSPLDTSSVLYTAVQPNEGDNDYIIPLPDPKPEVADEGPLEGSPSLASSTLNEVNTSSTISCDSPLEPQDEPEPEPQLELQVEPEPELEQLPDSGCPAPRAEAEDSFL

[4] = molecular target: Platelet-derived growth factor receptor beta (Homo sapiens) (UniProt P09619); details: at 10 µM
[5] = molecular target: T1, 3-phosphoinositide-dependent protein kinase 1 (Homo sapiens) (UniProt O15530); details: at 1 µM
T1 sequence (whole entry): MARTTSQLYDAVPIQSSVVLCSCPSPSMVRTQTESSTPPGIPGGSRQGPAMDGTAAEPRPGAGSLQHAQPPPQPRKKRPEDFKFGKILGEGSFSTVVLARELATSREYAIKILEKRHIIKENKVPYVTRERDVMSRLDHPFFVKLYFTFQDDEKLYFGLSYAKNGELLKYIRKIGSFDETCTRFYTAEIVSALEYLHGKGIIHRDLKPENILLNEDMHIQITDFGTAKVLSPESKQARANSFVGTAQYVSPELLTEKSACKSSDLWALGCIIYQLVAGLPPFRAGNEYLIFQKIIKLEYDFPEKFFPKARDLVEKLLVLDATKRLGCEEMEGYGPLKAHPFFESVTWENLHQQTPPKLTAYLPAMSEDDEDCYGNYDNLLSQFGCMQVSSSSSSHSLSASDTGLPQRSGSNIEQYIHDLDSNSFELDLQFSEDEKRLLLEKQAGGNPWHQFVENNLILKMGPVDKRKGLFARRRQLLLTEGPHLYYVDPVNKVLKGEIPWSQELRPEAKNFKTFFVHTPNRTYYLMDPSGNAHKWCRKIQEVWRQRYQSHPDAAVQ

[6] = molecular target: T1, 3-phosphoinositide-dependent protein kinase 1 (Homo sapiens); details: at 10 µM
[7] = molecular target: cAMP-dependent protein kinase catalytic subunit alpha (Homo sapiens) (UniProt P17612); details: at 1 µM
[8] = molecular target: cAMP-dependent protein kinase catalytic subunit alpha (Homo sapiens) (UniProt P17612); details: at 10 µM
[9] = molecular target: RAC-gamma serine/threonine-protein kinase (Homo sapiens) (UniProt Q9Y243); details: at 1 µM
Chain of RAC-gamma serine/threonine-protein kinase (Homo sapiens) (Q9Y243 whole entry): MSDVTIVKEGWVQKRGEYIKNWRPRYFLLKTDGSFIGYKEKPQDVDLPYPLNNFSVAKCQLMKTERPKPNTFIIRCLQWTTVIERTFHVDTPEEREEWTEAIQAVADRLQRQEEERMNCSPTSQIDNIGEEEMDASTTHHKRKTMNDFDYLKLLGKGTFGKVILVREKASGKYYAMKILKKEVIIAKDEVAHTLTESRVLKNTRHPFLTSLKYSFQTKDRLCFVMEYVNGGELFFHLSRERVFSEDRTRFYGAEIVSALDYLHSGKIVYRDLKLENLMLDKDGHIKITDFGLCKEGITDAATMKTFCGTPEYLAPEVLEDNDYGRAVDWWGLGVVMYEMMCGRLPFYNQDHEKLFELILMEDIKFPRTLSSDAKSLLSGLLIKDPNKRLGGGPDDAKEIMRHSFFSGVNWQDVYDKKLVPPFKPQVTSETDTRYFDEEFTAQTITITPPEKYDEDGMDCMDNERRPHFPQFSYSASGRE

[10] = molecular target: RAC-gamma serine/threonine-protein kinase (Homo sapiens) (UniProt Q9Y243); details: at 10 µM

Chain of Platelet-derived growth factor receptor alpha (Homo sapiens) (P16234 whole entry): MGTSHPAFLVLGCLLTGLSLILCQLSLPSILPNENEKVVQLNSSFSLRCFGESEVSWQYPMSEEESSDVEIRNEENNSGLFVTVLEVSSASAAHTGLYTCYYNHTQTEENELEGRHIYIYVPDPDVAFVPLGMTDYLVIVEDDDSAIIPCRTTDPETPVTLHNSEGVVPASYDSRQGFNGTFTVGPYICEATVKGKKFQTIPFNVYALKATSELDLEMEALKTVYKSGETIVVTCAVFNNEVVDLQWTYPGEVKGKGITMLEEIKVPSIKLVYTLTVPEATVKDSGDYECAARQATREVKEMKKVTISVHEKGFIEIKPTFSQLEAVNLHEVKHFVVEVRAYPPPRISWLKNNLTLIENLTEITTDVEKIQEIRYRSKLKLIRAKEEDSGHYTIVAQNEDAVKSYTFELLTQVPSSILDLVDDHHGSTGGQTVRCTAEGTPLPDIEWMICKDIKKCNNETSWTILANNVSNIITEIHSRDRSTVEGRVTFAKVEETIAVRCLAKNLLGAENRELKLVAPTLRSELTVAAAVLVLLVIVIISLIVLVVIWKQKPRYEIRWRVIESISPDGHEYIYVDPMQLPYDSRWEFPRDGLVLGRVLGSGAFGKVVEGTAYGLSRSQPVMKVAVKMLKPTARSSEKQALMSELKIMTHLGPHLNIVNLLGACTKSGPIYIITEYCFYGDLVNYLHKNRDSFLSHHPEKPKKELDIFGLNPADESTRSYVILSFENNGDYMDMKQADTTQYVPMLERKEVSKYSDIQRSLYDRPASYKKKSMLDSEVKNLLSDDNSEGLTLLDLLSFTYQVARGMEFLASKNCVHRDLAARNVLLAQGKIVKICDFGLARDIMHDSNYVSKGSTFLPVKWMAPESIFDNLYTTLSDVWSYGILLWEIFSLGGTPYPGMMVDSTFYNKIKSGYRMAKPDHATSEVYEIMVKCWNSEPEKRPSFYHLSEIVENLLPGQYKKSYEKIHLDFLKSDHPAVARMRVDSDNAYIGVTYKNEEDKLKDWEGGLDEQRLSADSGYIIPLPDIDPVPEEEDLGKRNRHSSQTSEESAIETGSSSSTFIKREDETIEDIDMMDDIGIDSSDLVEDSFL

Row | SMILES | residual activity [1] | residual activity [2] | residual activity [3] | residual activity [4] | residual activity [5] | residual activity [6] | residual activity [7] | residual activity [8] | residual activity [9] | residual activity [10]
1 | CNc1cc2c(Nc3cccc(Br)c3)ncnc2cn1 | 122% | 107% | 109% | 113% | 100% | 64% | 102% | 98% | 104% | 93%
2 | Oc1c2ccccc2c2c3c(cccc13)N=N2 | 108% | 86% | 99% | 96% | 72% | 19% | 89% | 73% | 89% | 66%
3 | COc1ccc(C(=O)Nc2sc3c(c2C(N)=O)CCCC3)cc1OC | 87% | 86% | 89% | 97% | 95% | 96% | 97% | 95% | 102% | 87%
4 | CO[C@H]1[C@@H](OC)C[C@H](C)[C@@H](OC)C2=CC(=O)C=C(NC(=O)/C(C)=C/C=C/[C@H](OC)[C@@H](OC(N)=O)/C(C)=C/[C@@H]1C)C2=O | 114% | 107% | 108% | 80% | 112% | 96% | 79% | 70% | 94% | 75%
5 | CO[C@H]1C[C@@H]2CC[C@@H](C)[C@@](O)(O2)C(=O)C(=O)N2CCCC[C@H]2C(=O)O[C@H]([C@H](C)C[C@@H]2CC[C@@H](O)[C@H](OC)C2)CC(=O)[C@H](C)/C=C(\C)[C@@H](O)[C@@H](OC)C(=O)[C@H](C)C[C@H](C)/C=C/C=C/C=C/1C | 111% | 102% | 116% | 114% | 117% | 126% | 112% | 141% | 103% | 98%
6 | CC(C)n1cnc2/c(=N/c3cccc(Cl)c3)nc(NCCO)[nH]c21 | 105% | 107% | 108% | 113% | 96% | 81% | 96% | 89% | 95% | 76%
7 | C[C@@H](N)[C@H]1CC[C@H](C(=O)Nc2ccncc2)CC1 | 99% | 102% | 107% | 106% | 95% | 83% | 96% | 80% | 104% | 93%
8 | O=C1c2ccccc2-[n+]2ccc3c([nH]c4ccccc43)c21 | 107% | 103% | 110% | 102% | 100% | 102% | 94% | 98% | 112% | 87%
9 | Cc1ccc(S(=O)(=O)/C=C/C#N)cc1 | 100% | 109% | 104% | 107% | 105% | 108% | 102% | 102% | 108% | 85%
10 | O=C(Nc1cccc(Nc2cc(Nc3cccc(C(F)(F)F)c3)ncn2)c1)C1CC1 | 110% | 109% | 98% | 93% | 93% | 87% | 103% | 112% | 90% | 96%
11 | O=c1c2ccccc2[nH]c(=S)n1CCN1CCC(=C(c2ccc(F)cc2)c2ccc(F)cc2)CC1 | 105% | 97% | 106% | 85% | 116% | 111% | 92% | 114% | 93% | 40%
12 | NC(=O)c1ccc2[nH]c(-c3ccc(Oc4ccc(Cl)cc4)cc3)nc2c1 | 115% | 121% | 107% | 128% | 105% | 107% | 106% | 129% | 106% | 103%
13 | Nc1n[nH]c2nnc(-c3c(-c4ccccc4)nn4ccccc34)cc12 | 105% | 100% | 97% | 99% | 102% | 94% | 97% | 77% | 99% | 82%
14 | N#Cc1cnc2cnc(NCc3cccnc3)cc2c1Nc1ccc(F)c(Cl)c1 | 97% | 54% | 119% | 88% | 45% | 41% | 5% | 1% | – | –
15 | O=C1Nc2ccc(Br)cc2/C1=C\c1cc2c([nH]1)CCCC2 | 34% | 23% | 74% | 51% | 109% | 99% | 108% | 80% | 105% | –
16 | CN(C)c1ccc(/C=C2\C(=O)Nc3ccccc32)cc1 | 79% | 14% | 101% | 30% | 114% | 92% | 89% | 86% | 96% | 100%

Row | SMILES | residual activity [1] | residual activity [2] | residual activity [3] | residual activity [4] | residual activity [5] | residual activity [6] | residual activity [7] | residual activity [8] | residual activity [9] | residual activity [10]
17 | O=[N+]([O-])c1ccc(-c2nc(-c3ccc(F)cc3)c(-c3ccncc3)[nH]2)cc1 | 114% | 114% | 103% | 111% | 117% | 100% | 97% | 82% | 98% | 75%
18 | Cn1cnc2cc3c(Nc4cccc(Br)c4)ncnc3cc21 | 108% | 79% | 103% | 81% | 106% | 92% | 99% | 75% | 101% | 96%
19 | Cc1ccc(NC2=CC(=O)c3sc(C)nc3C2=O)cc1 | 104% | 112% | 93% | 92% | 99% | 102% | 102% | 106% | 91% | 89%
20 | Cc1nc(-c2ccccc2)c(-c2ccncc2)o1 | 89% | 83% | 99% | 92% | 114% | 102% | 94% | 85% | 118% | 88%
21 | CC[n+]1c(/C=C/N(C)c2ccccc2)n(-c2ccccc2)c2ccc(-c3nc4ccccc4s3)cc21 | 117% | 94% | 103% | 125% | 121% | 149% | 110% | 146% | 105% | 65%
22 | N#C/C(=C(\N)Sc1ccc(N)cc1)c1ccccc1C(F)(F)F | 112% | 113% | 98% | 102% | 98% | 87% | 79% | 80% | 96% | 86%
23 | CN(C)CCCn1cc(C2=C(c3c[nH]c4ccccc34)C(=O)NC2=O)c2ccccc21 | 121% | 78% | 106% | 65% | 63% | 15% | 60% | 20% | 30% | 7%
24 | Oc1ccc(Nc2nc(-c3ccc(Cl)cc3)cs2)cc1 | 87% | 83% | 117% | 137% | 115% | 102% | 100% | 129% | 123% | 104%
25 | Oc1n[nH]c2nnc(-c3c(-c4ccccc4)nn4ccccc34)cc12 | 103% | 110% | 103% | 110% | 85% | 70% | 86% | 101% | 96% | 84%
26 | Nc1nc(Nc2ccc(S(N)(=O)=O)cc2)nn1C(=S)Nc1c(F)cccc1F | 82% | 39% | 83% | 24% | 3% | 0% | 53% | 16% | – | –
27 | Cc1nc2cc3nc(-c4cccs4)cnc3cc2n1C | 78% | 15% | 97% | 46% | 109% | 109% | 104% | 106% | 112% | 102%
28 | CC(=O)O/N=C1\C(=C2\C(=O)Nc3cc(Br)ccc32)Nc2ccccc21 | 102% | 79% | 86% | 52% | 91% | 67% | 86% | 93% | 98% | 79%
29 | Cn1cc(/C=C2\C(=O)Nc3ccc(S(N)(=O)=O)cc32)c2ccccc21 | 77% | 33% | 98% | 51% | 76% | 32% | 93% | 57% | 88% | 81%
30 | O=C1NC(=O)/C(=C\c2ccc3nccnc3c2)S1 | 116% | 109% | 97% | 106% | 111% | 98% | 71% | 70% | 98% | 85%
31 | O=C1Nc2cc(Br)ccc2/C1=C1/Nc2ccccc2/C1=N\O | 30% | 6% | 36% | 11% | 42% | 37% | 89% | 97% | 83% | 83%
32 | COc1cc2ncnc(Nc3ccc(O)c(Br)c3)c2cc1OC | 103% | 78% | 105% | 83% | 97% | 76% | 88% | 90% | 101% | 80%
